Screens deposited in PubChem by several laboratories.
TWEAK-Fn14 inh – inhibitors of TWEAK-Fn14 interaction signaling; TWEAK-stimulated Fn14 reporter cells, luciferase luminescence, 8 h; inhibition, % at 10 µM; actives 2% (n = 360,000); in the data active means inhibition above about 50%
TROY NFkB inh – blocks TROY-dependent signaling in reporter cells; AID 1347056; actives 0.98% (n = 360,000); inhibition, % at 10 µM; Q293 LMP1-TROYcd NF-kB luciferase reporter, 4 h;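 active means compounds whose plate-normalised and pattern-corrected inhibition of the luciferase reporter signal at the single screening dose is 50% or more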
Platelet DG rel – platelet dense granule release activity; human platelet-rich plasma, SFLLRN dense granule ATP release, luminescence; inhibition, %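 (compounds screened at 7.5 µM in platelet-rich plasma)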; AID 1663; actives 0.22% (n = 300,000);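 active means mean replicate score, as percent of positive control, at or above 50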
PPC-1+TRAIL kill – kills PPC-1 cancer cells in the presence of TRAIL. actives 0.41% (n = 220,000). PPC-1 cells + TRAIL, ATPLite viability luminescence. AID 1443. cell killing (% activity), % at 4 µM or 5 µM;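 active means cell killing above 50% in the first pass at 4 µM, then a duplicate retest at 5 µM averaging 50% or more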;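 further: plate controls were cells with TRAIL plus DMSO for no effect and medium-only wells lacking cells for full effect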
TRAIL sens C8 – sensitizes caspase-8 expressing cells to TRAIL; NB7+C8 cells + TRAIL, ATPlite viability luminescence; inhibition (viability loss, TRAIL sensitization), % at 10 µM; actives 1% (n = 360,000); AID 624354;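 active means compounds causing at least 50% loss of cell viability in the single-dose screen, relative to plate controls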
HSP90 refold inh – blocks HSP90-mediated luciferase refolding in reticulocyte lysate; actives 0.91% (n = 290,000); inhibition, % at 5.6 µM; Rabbit reticulocyte lysate, luciferase refolding luminescence, 3 h; AID 1789;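 active means inhibition above the screen-wide mean plus 3 SD, computed separately per campaign, cut at about 16% in these data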;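 further: 0% = DMSO wells and 100% = 60 µM geldanamycin wells; inhibitors lower the luminescence because luciferase stays unfolded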
HSP90 inh confirm – confirmation of HSP90 inhibitors. shares compounds with HSP90 refold inh. inhibition, % at 5.9 µM. actives 64% (n = 2,300). rabbit reticulocyte lysate, luciferase refolding luminescence, 3 h; in the data active means inhibition above about 18%;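 further: 0% = vehicle wells and 100% = reference inhibitor wells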
FLuc counter – firefly luciferase inhibition, HSP90 counter-screen | shares compounds with HSP90 refold inh | actives 48% (n = 2,300) | purified native firefly luciferase, luminescence | inhibition, % at 5.9 µM | AID 1847;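 active means inhibition above the mean inhibition of all tested sample wells plus 3 SD, cut at about 10% in these data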;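 further: 0% = DMSO with luciferase and 100% = wells lacking luciferase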
Target sequence (P08659 whole entry, looked up): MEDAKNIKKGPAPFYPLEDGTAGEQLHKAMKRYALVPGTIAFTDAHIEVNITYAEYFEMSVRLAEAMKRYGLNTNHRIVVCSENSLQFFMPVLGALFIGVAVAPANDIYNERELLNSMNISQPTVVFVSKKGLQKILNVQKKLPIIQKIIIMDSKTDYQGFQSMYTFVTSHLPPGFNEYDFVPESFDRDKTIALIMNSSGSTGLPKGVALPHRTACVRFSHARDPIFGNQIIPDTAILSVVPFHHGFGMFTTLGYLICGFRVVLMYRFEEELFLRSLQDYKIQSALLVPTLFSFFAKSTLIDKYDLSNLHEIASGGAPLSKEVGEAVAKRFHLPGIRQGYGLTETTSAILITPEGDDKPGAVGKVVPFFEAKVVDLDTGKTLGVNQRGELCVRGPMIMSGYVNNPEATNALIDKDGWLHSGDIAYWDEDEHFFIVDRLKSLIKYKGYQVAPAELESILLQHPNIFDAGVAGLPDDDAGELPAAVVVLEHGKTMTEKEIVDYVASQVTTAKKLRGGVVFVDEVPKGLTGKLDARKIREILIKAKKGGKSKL
* hit, by the source's call; · = no result given. Shown are actives, neighbours in structure and some others; about 3.5% of the full set was active somewhere.

SMILES	TWEAK-Fn14 inh	TROY NFkB inh	Platelet DG rel	PPC-1+TRAIL kill	TRAIL sens C8	HSP90 refold inh	HSP90 inh confirm	FLuc counter
O=C(O)c1ccc(Oc2c(C(F)(F)F)oc3cc(O)ccc3c2=O)cc1	10.5	-11.4	2.6	23.0	14.8	31.3*	1.0	-3.2
CCOc1cc(N2CCOCC2)c(OCC)cc1NC(=O)COC(=O)c1ccc(OC)c([N+](=O)[O-])c1	-13.5	8.8	·	·	-12.0	·	·	·
Cc1ccc(C(=O)N/N=C\c2c(C)nn(-c3ccccc3)c2Cl)cn1	2.6	-11.8	29.8	2.9	45.2	6.9	·	·
O=c1c2c([nH]c3ccccc13)CCC2	5.5	-10.7	3.1	·	-25.5	20.5*	-6.1	-7.3
Cc1ccc(SCC(=O)NCC2COc3ccccc3O2)cc1 (stereo not drawn)	-0.2	-8.7	·	·	1.5	·	·	·
O=C(NNC(=O)c1ccccn1)c1ccc(OC(F)F)cc1	16.4	-20.9	·	·	38.8	·	·	·
CCc1ccc(C(=O)Nc2nc3ccccc3[nH]2)cc1	97.9*	80.3*	14.9	·	96.3*	79.6*	90.5*	85.0*
Oc1ccc(-c2cnc3ccccc3n2)cc1	3.2	-56.9	-9.6	·	6.1	·	·	·
C[n+]1nc(Nc2ccccc2)sc1-c1ccc(O)cc1	12.0	1.4	-0.2	·	1.5	17.1*	-7.7	-9.0
Cc1cc(C(=O)CSc2nncs2)c(C)n1Cc1ccco1	28.5	-27.9	1.7	8.6	28.7	22.1*	54.9*	40.8*
Cn1cc(C(=O)O)c(-c2ccc3c(c2)OCCCO3)n1	-3.1	-17.8	-6.1	·	-1.7	-3.3	·	·
O=C(COc1ccc(Cl)cc1)NCc1nnc(SCC(=O)Nc2ccccc2)o1	-4.2	0.9	-18.0	-13.3	3.2	36.8*	-1.0	-6.2
CCOC(=O)c1c(SCCN2CCCC2)n(-c2ccccc2)c(=S)n(-c2ccccc2)c1=O	-6.5	3.9	·	·	30.2	·	·	·
COc1cc(/C=N/O)ccc1OCc1ccc(C(=O)O)cc1	17.1	-49.9	7.1	45.0	71.5*	76.0*	84.9*	79.9*
Cc1ccnc(SC2CC(=O)N(c3ccc(C(C)C)cc3)C2=O)n1 (stereo not drawn)	-9.1	12.7	-10.7	·	-8.9	32.3*	-6.9	-5.1
O=C1c2cccnc2-c2ncccc21	4.6	-0.7	-2.4	18.6	-3.2	7.6	·	·
CC1CN/C(=C\C(=O)c2ccc(Cl)cc2)C(=O)N1 (stereo not drawn)	73.4*	-13.4	0.5	28.2	13.6	21.9*	40.2*	24.4*
Cc1c(CC(=O)NCCCC(=O)O)c(=O)oc2cc3c(cc12)CCC(C)(C)O3	81.1*	38.6	0.4	·	-18.5	23.8*	36.0*	-5.0
CN(C)CCCn1c(N)c(C#N)c2nc3ccccc3nc21	55.2*	18.1	1.4	12.2	-21.1	46.8*	-7.5	-10.1
COc1ccc(-c2cc(C(=O)N3CCN(Cc4ccccc4)CC3)no2)cc1OC	-10.6	-8.0	-1.0	-6.3	-19.7	52.3*	-1.1	-12.8
C[C@H]1CN([C@@H](C)CO)C(=O)CCCn2cc(nn2)CO[C@@H]1CN(C)C(=O)c1ccncc1	-6.0	3.2	·	·	-0.4	·	·	·
Cc1ccc(NC(=O)CN(C)C(=O)c2cccc(S(=O)(=O)N3CCc4ccccc4C3)c2)cc1	2.6	-8.0	·	·	1.6	·	·	·
Cc1ccc(N=Nc2cc(C)ccc2N)cc1	-12.8	22.0	70.1*	34.1	68.6*	26.3*	63.1*	61.4*
CC(=NNC(=O)c1ccncc1)c1ccccc1Cl	-0.6	-8.8	·	·	-8.9	·	·	·
O=C(CCc1nc(-c2ccccc2)no1)NCc1ccco1	10.0	-16.3	·	-1.8	-9.7	3.4	·	·
SMILES	TWEAK-Fn14 inh	TROY NFkB inh	Platelet DG rel	PPC-1+TRAIL kill	TRAIL sens C8	HSP90 refold inh	HSP90 inh confirm	FLuc counter
CC(c1ccco1)N(C(=O)COc1ccc(Cl)cc1)c1ccccn1 (stereo not drawn)	36.2	-19.3	·	21.2	15.4	20.0*	0.2	-9.6
CC1=C(C(=O)N(C(C)C)C(C)C)CC(CC(=O)NC2CCCCC2)C(=O)N1Cc1ccc(C(C)(C)C)cc1 (stereo not drawn)	6.9	19.7	·	·	-0.6	·	·	·
Cc1cc(C)c2c(CN(Cc3ccccc3)Cc3ccccc3)cc(=O)oc2c1	0.5	10.1	·	·	-1.8	·	·	·
COc1cc(C(=O)C(=O)N2CCC(Cc3ccccc3)CC2)cc2ccccc12	·	·	·	·	-3.2	·	·	·
CSc1ccc(OC2(C)CCN(Cc3cc4ccccc4o3)C2)cc1 (stereo not drawn)	-18.1	12.7	·	·	2.7	·	·	·
COc1ccc(C(=O)NC2CCN(C(=S)Nc3cc(C)cc(C)c3)CC2)cc1	7.2	-2.4	1.7	15.4	-8.2	0.8	·	·
O=C(N/N=C/c1cccnc1)NC12CC3CC(CC(C3)C1)C2	-39.8	-14.3	-1.0	2.5	-5.0	31.8*	6.3	0.8
CCCCCCCc1nc2sc3c(c2c(=O)n1N)CC(C)(C)OC3	-3.7	-6.1	-2.2	-4.5	-0.1	-6.0	·	·
COc1ccc(-c2cc(C(=O)O)c(C)o2)cc1OC	97.9*	59.5*	7.0	-11.9	-2.7	76.4*	89.8*	64.6*
Cc1c(Cl)cccc1N=C1NC(=O)CS1	0.5	-18.4	·	·	1.1	·	·	·
Cc1ccsc1C(=O)Nc1nc2ccccc2[nH]1	49.5	13.4	100.1*	40.8	60.1*	22.2*	37.7*	28.8*
CCCCCCCCN1C(=O)[C@H](CC(=O)N2CCOCC2)C[C@@]2(C(=O)OC)CC(C)(C)CC=C12	·	·	·	·	0.8	·	·	·
Cc1ccc(C)c(N(Cc2cc3ccc(C)cc3[nH]c2=O)C(=O)c2ccco2)c1	5.6	25.1	1.5	-6.3	18.8	18.3*	0.8	-5.1
Clc1cccc(-c2ccc(CNCCCN3CCOCC3)o2)c1	4.6	11.3	0.4	2.5	1.5	27.3*	1.1	-4.3
Cc1ccc(-c2cnn3c(N4CCOCC4)cc(C)nc23)cc1	84.6*	73.4*	-6.1	·	26.2	39.7*	47.7*	53.5*
Cc1ccc(-c2cnc3ccccc3n2)cc1C	72.8*	12.1	20.0	·	9.0	28.9*	63.5*	58.1*
CCCCNC(=O)Cn1c(=O)c2c(ncn2CC)n(Cc2ccccc2)c1=O	-17.1	0.3	-0.8	·	-10.1	-0.3	·	·
Cc1ccc2c(c1)c(N=Nc1cccc(C(=O)O)c1)c(O)n2C	-18.3	-21.3	0.2	-1.0	1.9	-0.1	·	·
COc1cccc(Sc2nc(-c3ccccc3)ncc2S(C)(=O)=O)c1	90.7*	71.1*	-1.9	·	-2.3	26.5*	14.7	14.2*
CCCNC(=O)Nc1nc2ccccc2s1	-1.8	-34.5	-2.4	25.8	-0.4	20.8*	-2.5	-21.7
